Test [1] is described as follows: qHTS assay for small molecule agonists of the p53 signaling pathway (AID 651631; calls by dose curve; also: nearly all actives have a fitted effect of over 15% in size; also: potency is read from the fitted curve at half-maximal effect). The method, boiled down: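 HCT-116 cells carrying a stable p53 response element–beta-lactamase reporter were plated, rested 5 h at 37 °C, then exposed to compound in DMSO for 16 h at 37 °C; reporter activity was read as FRET substrate fluorescence after 2 h at room temperature.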
The nature of test [2]: qHTS assay for small molecules that induce genotoxicity in human embryonic kidney cells expressing luciferase-tagged ATAD5 (AID 651632). Also: nearly all actives have a fitted effect of over 15% in size. The procedure, abridged: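 Luminescence read-out: after 16 hr compound exposure at 37C, ATAD5-luciferase HEK293T cells received Amplite, 30 min RT, then CCD imaging. A rise in signal marks genotoxic stress.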
(Quantitative high-throughput screening tests each substance at several concentrations.)

Test [3] in a line: qHTS assay for small molecule agonists of the p53 signaling pathway - cell viability (AID 651633; calls by dose curve; also: nearly all actives have a fitted effect of over 30% in size; also: potency is read from the fitted curve at half-maximal effect). The method, boiled down:
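p53RE-bla cells, seeded at 4,000 per well and rested 5 h at 37 C/5% CO2, received compounds in DMSO for 16 h at 37 C. CellTiter-Glo was then added, and luminescence was read after 30 min at room temperature to gauge cytotoxicity.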

Test [4] is described as follows: qHTS assay for small molecules that induce genotoxicity in human embryonic kidney cells expressing luciferase-tagged ATAD5 - cell viability (AID 651634; calls by dose curve; also: nearly all actives have a fitted effect of over 25% in size; also: potency is read from the fitted curve at half-maximal effect). The method, boiled down:
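HEK293T ATAD5-luc cells, 2,000/well; compound 15.5 hr, 37C/5% CO2; CellTiter-Fluor 30 min, 37C; fluorescence read.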

The nature of test [5]: qHTS assay for small molecule disruptors of the mitochondrial membrane potential - cell viability (AID 720634; calls by dose curve; also: nearly all actives have a fitted effect of over 20% in size; also: potency is read from the fitted curve at half-maximal effect). The method, boiled down:
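Luminescence from CellTiter-Glo (ATP content) gave viability in HepG2 cells, read in the same wells as the MMP dye assay after 1 hr compound exposure at 37 C.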

Test [6] is described as follows: qHTS assay for small molecule disruptors of the mitochondrial membrane potential (AID 720635). Also: potency is read from the fitted curve at half-maximal effect. The method, boiled down: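 HepG2 cells (2,000/well) attached overnight at 37C, then took compound for 1 hr at 37C, 5% CO2. Mito-MPS dye was added for 30 min; fluorescence was read at 490/535 nm (monomers) and 540/590 nm (aggregates).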
A short description of test [7]: qHTS assay to test for compound auto fluorescence at 590 nm (red) in HepG2 cells (AID 720674). The procedure, abridged:
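Intrinsic compound fluorescence in the red window (Ex/Em 540/590 nm) is measured in attached HepG2 cells exposed for 1 hr, DMSO vehicle as baseline, benchmarked to Rose Bengal sodium.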

Test [8] in a line: qHTS assay to test for compound auto fluorescence at 535 nm (green) in HepG2 cells (AID 720675).
A short description of test [9]: qHTS assay to test for compound auto fluorescence at 460 nm (blue) in HEK293 cells (AID 720678). The method, boiled down: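 Measured: blue fluorescence (Ex 405/Em 460 nm) of compound-treated HEK293 cells, incubated overnight at 37C with 5% CO2 and scaled to triamterene equivalents.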
A short description of test [10]: qHTS assay to test for compound auto fluorescence at 590 nm (red) in HEK293 cells (AID 720679). The procedure, abridged:
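Using HEK293 cells at 2,000 per well, the screen added 23 nL of each compound after cell attachment and incubated overnight (37C, 5% CO2). The plate reader then captured red-label fluorescence, Ex/Em 540/590nm.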

A short description of test [11]: qHTS assay to test for compound auto fluorescence at 535 nm (green) in HEK293 cells (AID 720680).
Test [12] can be described thus: qHTS assay to test for compound auto fluorescence at 460 nm (blue) in HEK293 cell free culture (AID 720681). The procedure, abridged: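 Test compounds were pinned into cell-free culture medium (DMEM with 10% FBS) and fluorescence was read directly at Ex/Em 405/460 nm. Signals were expressed as fluorescence equivalents of triamterene, with DMSO vehicle as control.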

Test [13] in a line: qHTS assay to test for compound auto fluorescence at 535 nm (green) in HEK293 cell free culture (AID 720682). The method, boiled down: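 Read-out: 485/535 nm fluorescence intensity, calibrated against fluorescein. Medium only (DMEM + 10% FBS, no cells); test compound or DMSO vehicle added by pintool before plate reading.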
Test [14] can be described thus: qHTS assay to test for compound auto fluorescence at 590 nm (red) in HEK293 cell free culture (AID 720683). The procedure, abridged:
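Tox21 10K library compounds were pinned into cell-free DMEM with 10% FBS and fluorescence was read at excitation 540 nm. Activity is expressed as Rose Bengal sodium equivalency.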

Test [15] in a line: qHTS assay to test for compound auto fluorescence at 590 nm (red) in HepG2 cell free culture (AID 720684). The method, boiled down: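 Readout: intrinsic compound fluorescence at 590 nm emission after 540 nm excitation, scaled to Rose Bengal sodium. Matrix was cell-free MEM with 10% FBS; DMSO vehicle wells served as control.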
Test [16] in a line: qHTS assay to test for compound auto fluorescence at 460 nm (blue) in HepG2 cell free culture (AID 720685). The procedure, abridged:
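Cell-free plates of MEM plus 10% FBS received 23 nL compound or DMSO vehicle; blue-channel (405/460 nm) intensity scored against triamterene as reference fluorophore.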

Test [17] is described as follows: qHTS assay to test for compound auto fluorescence at 535 nm (green) in HepG2 cell free culture (AID 720686).
Test [18] in a line: qHTS assay to test for compound auto fluorescence at 460 nm (blue) in HepG2 cells (AID 720687). The method, boiled down:
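Cells (2,000/well in MEM with 10% FBS) attached overnight at 37 C, then were exposed to compound or DMSO for 1 hr at 37 C, 5% CO2. Fluorescence read at Ex/Em 405/460 nm, expressed as triamterene-equivalent signal.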

Test [19] deals with Glucocorticoid receptor (Homo sapiens) (UniProt P04150). The test is described as follows: qHTS assay to identify small molecule agonists of the glucocorticoid receptor (GR) signaling pathway (AID 720691; active = well fitted activation curve with a large enough effect in the signal ratio in the repeat runs, not every such curve was filed as active; inconclusive = weak or mixed curves, or effect the other way; inactive = no such curve, though single readings can be large or run the other way; the % refers to the signal ratio; also: potency is read from the fitted curve at half-maximal effect). The conditions noted are these: GR-bla HeLa, beta-lactamase reporter ratio, 18 h; activation: at 62.4 µM (top of the series). The method, boiled down: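 HeLa GR-bla reporter line; cells pre-incubated 4 h, compound in DMSO 18 h at 37 C; LiveBLAzer B/G FRET substrate 2 h RT; fluorescence intensity read-out.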

Calls of active or inactive are those of the source. Unless noted, calls follow the shape of the dose curve; as a rule, active = well fitted curve in the direction sought with a large enough effect in the repeat runs; inconclusive = weak or mixed curves; inactive = no such curve, though single readings can be large; an effect the other way counts as inactive or inconclusive.

Sequence of Glucocorticoid receptor (Homo sapiens) (P04150 whole entry, looked up): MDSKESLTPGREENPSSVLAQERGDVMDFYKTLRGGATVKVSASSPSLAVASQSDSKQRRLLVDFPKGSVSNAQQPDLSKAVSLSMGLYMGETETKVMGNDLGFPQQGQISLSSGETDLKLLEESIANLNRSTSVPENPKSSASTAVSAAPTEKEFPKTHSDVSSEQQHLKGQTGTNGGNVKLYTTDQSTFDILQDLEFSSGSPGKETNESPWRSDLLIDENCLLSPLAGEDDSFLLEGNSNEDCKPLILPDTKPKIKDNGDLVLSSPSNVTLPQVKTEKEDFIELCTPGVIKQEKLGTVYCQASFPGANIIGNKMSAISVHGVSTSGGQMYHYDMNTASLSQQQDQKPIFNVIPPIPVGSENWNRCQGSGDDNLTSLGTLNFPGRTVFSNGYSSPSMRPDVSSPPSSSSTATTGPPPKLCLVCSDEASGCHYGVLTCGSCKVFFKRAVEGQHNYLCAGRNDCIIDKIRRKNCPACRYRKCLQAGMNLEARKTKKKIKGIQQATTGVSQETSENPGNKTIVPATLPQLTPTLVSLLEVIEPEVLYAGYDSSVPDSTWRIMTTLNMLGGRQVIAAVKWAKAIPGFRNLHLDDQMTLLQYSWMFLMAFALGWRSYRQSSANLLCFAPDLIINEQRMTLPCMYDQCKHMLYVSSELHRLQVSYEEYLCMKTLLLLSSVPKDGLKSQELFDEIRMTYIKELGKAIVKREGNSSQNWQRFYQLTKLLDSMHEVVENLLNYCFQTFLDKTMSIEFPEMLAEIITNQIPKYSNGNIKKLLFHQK

Take `CC[C@@H](C(=O)[C@@H](C)[C@@H](O)[C@H](C)CCc1ccc(C)c(O)c1C(=O)O)[C@H]1O[C@](CC)([C@H]2CC[C@](O)(CC)[C@H](C)O2)C[C@@H]1C`: the Potency in test [1] is 23.7 µM (active); in test [3], 26.6 µM (active); in test [4] it was 23.7 µM (active); in test [5] it was 5.96 µM (active); in test [6], 1.06 µM (active); in [19] it was 16.9 µM [inconclusive] (active). Further, the Potency result in test [2], in test [8], in test [9], in [12], in test [16] and in test [17] was “inactive” throughout. Further, in test [18], the Potency entry was “inactive”. Moreover, the call in test [7], in test [10], in test [11], in test [13], in test [14] and in [15] was inactive.
For the compound `NC(=S)NS(=O)(=O)c1ccc(N)cc1`, the Potency result in test [1], in test [2], in test [3], in test [4], in test [5] and in [6] was “inactive” throughout. Also, the Potency result in test [8], in [9], in [12], in test [16], in test [17] and in [18] was “inactive” each time. For the same compound, the outcome in test [7], in test [10], in test [11], in [13], in test [14] and in [15] was inactive.
For `NC(=O)[C@@H]1C[C@]2(NC(=O)NC2=O)c2cc(F)ccc2O1`, the Potency entry in test [1], in test [2], in test [3], in test [4], in [5] and in test [6] was “inactive” throughout. Also, the Potency result in [8], in test [9], in [12], in test [16], in test [17] and in [18] was “inactive” each time. Moreover, the call in test [7], in test [10], in test [11], in test [13], in test [14] and in test [15] was inactive.
As to `Cc1ncc(C[n+]2csc(CCOP(=O)(O)O)c2C)c(N)n1`, the Potency result in test [1], in test [2], in [3], in test [4], in test [5] and in test [6] was “inactive” each time. Besides, the Potency result in [8], in test [9], in test [12], in test [16], in [17] and in [18] was “inactive” in each case. For the same compound, the Potency entry in test [19] is “inactive”. Moreover, the compound was classed as inactive in test [7], in [10], in test [11], in test [13], in test [14] and in [15].
For the compound `CN1C(=O)C[C@@H](C(=O)N[C@@H](Cc2cnc[nH]2)C(=O)N2CCC[C@H]2C(N)=O)NC1=O`, the Potency entry in test [1], in test [2], in test [3], in test [4], in test [5] and in test [6] was “inactive” each time. The Potency entry in [8], in test [9], in test [12], in test [16], in [17] and in [18] was “inactive” in each case. In addition, the result in test [7], in [10], in test [11], in test [13], in [14] and in [15] was inactive.
Regarding `CN(Cc1ccccc1)Cc1ccccc1`, the Potency result in [1], in test [2], in [3], in [4], in test [5] and in test [6] was “inactive” throughout. In addition, the Potency result in test [8], in [9], in test [12], in [16], in test [17] and in test [18] was “inactive” each time. Further, the compound was classed as inactive in [7], in [10], in [11], in test [13], in test [14] and in test [15].
In the case of `Cc1cc(C(=O)NCCc2ccc(S(=O)(=O)NC(=O)NN3CCCCCC3)cc2)no1`, the Potency result in test [1], in test [2], in test [3], in [4], in [5] and in test [6] was “inactive” throughout. Besides, the Potency entry in test [8], in [9], in test [12], in [16], in test [17] and in test [18] was “inactive” in each case. The compound was called inactive in [7], in test [10], in test [11], in [13], in test [14] and in test [15].
In the case of `CS(=O)(=O)c1ccc([C@@H](O)[C@@H](COC(=O)CN)NC(=O)C(Cl)Cl)cc1`, the Potency result in test [1], in [2], in [3], in test [4], in test [5] and in test [6] was “inactive” each time. Moreover, the Potency result in [8], in test [9], in test [12], in [16], in test [17] and in test [18] was “inactive” in each case. In addition, the call in test [7], in [10], in test [11], in [13], in test [14] and in [15] was inactive.
`CCCC(CCC)C(=O)OC1C[C@H]2CC[C@@H](C1)[N+]2(C)C` (stereo partly specified): the Potency entry in [1], in test [2], in test [3], in test [4], in test [5] and in test [6] was “inactive” throughout. For the same compound, the Potency result in test [8], in test [9], in [12], in [16], in [17] and in test [18] was “inactive” each time. Further, the outcome in test [7], in test [10], in [11], in [13], in test [14] and in [15] was inactive.
As for `CN=C(N)NCCC[C@H](N)C(=O)O`, the Potency entry in [1], in test [2], in [3], in [4], in test [5] and in test [6] was “inactive” each time. Besides, the Potency entry in test [8], in test [9], in test [12], in [16], in [17] and in [18] was “inactive” each time. The compound was classed as inactive in test [7], in test [10], in test [11], in test [13], in test [14] and in test [15].
With `CCOc1ccc(NC(=S)Nc2ccc(OCC)cc2)cc1`, the Potency entry in test [1], in test [2], in [3], in test [4], in [5] and in [8] was “inactive” throughout. In addition, the Potency entry in test [9], in test [12], in [16], in test [17] and in test [18] was “inactive” in each case. Also, the Potency in test [6] is 11.9 µM (active). Also, the compound was called inactive in [7], in test [10], in test [11], in test [13], in test [14] and in test [15].
For `O=C1CCC/C=C\CCCCCCCCCC1`, the Potency result in test [1], in test [2], in test [3], in test [4], in test [5] and in [8] was “inactive” each time. Further, the Potency entry in test [9], in test [12], in test [16], in [17] and in test [18] was “inactive” in each case. For the same compound, in [6], the Potency was 68.6 µM (active). Moreover, the call in [7], in [10], in test [11], in test [13], in [14] and in [15] was inactive.
With `CN1C(C(=O)Nc2ccccn2)C(=O)c2sc(Cl)cc2S1(=O)=O` (stereo unspecified), the Potency entry in test [1], in test [2], in test [3], in test [4], in [5] and in test [8] was “inactive” throughout. The Potency entry in test [9], in test [12], in test [16], in test [17] and in [18] was “inactive” each time. The Potency in test [6] is 8.41 µM (active). Besides, the result in [7], in [10], in test [11], in test [13], in [14] and in test [15] was inactive.

The record behind these values is PubChem BioAssay (Tox21).
